Screening results as filed in PubChem BioAssay.
Most compounds without a hit are left out; they make up all but 4.8% or so of the library.
hgDAF-12 ag – hgDAF-12 agonism, primary luciferase screen; 370,000 tested, 1.8% active; AID 687014; HEK293 GAL4-hgDAF12 UAS-luciferase reporter, agonist luminescence; normalized to butyrate control; activation, % at 6.8 µM;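 active = activation above a cutoff set at the mean of all screened compounds plus 3 SD, cut at about 10% in these data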;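 note: 0% = DMSO wells and 100% = sodium butyrate wells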
DAX1 inh-1 – inhibitors of DAX1 repression of SF-1 activated StAR promoter | HEK293T StAR-luciferase reporter, SF-1/DAX-1 repression relief | inhibition, % at 6.8 µM | 370,000 tested, 1.1% active | AID 652010;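 active = inhibition above the mean over all tested compounds plus 3 SD, cut at about 3.6% in these data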;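 note: 0% = DAX-1 cells with DMSO and 100% = cells lacking DAX-1 with DMSO; higher inhibition means more luminescence from relief of DAX-1 repression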
ssDAF12 agonist – activators of S. stercoralis DAF-12 nuclear receptor; HEK293 ssDAF-12/GRIP1 lit1-tk-luc reporter, luminescence; % of 3 µM dafachronic acid response; activation, % at 6.8 µM; 370,000 tested, 1% active;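 active = activation above the mean over all tested compounds plus 3 SD, cut at about 0.9% in these data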;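 note: 0% = DMSO-only wells and 100% = 3 µM delta7-dafachronic acid wells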
SMARCA2 activ – increases SMARCA2 function in MMTV reporter cells. AID 652017. MG213 cells, MMTV-luciferase reporter, dexamethasone, overnight. activation, % at 9.1 µM. 370,000 tested, 1% active; in the data active = activation above about 7.8%;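 note: 0% = vehicle wells and 100% = reference activator wells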
DAX1 inh-2 – inhibits human nuclear receptor DAX1. P51843. HEK293 Gal4-DAX1 luciferase reporter, luminescence. inhibition, % at 6.75 µM. 340,000 tested, 0.99% active. AID 504766;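 active = inhibition above the mean over all tested compounds plus 3 SD, cut at about 4.2% in these data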;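 note: 0% = DAX1-transfected cells with DMSO and 100% = empty-vector control cells with DMSO; inhibition shows as a rise in luminescence from relieved DAX1 repression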
Target sequence (P51843 207-470 limits assumed): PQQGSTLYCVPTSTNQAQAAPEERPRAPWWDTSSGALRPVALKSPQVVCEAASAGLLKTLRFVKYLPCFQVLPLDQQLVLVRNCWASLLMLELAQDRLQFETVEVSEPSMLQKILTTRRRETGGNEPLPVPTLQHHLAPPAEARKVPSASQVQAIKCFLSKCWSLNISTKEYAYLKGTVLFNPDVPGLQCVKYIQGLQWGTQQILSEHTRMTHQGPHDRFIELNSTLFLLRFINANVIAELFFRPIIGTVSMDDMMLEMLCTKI
hcDAF-12 act – H. contortus DAF-12 activation, primary screen; 370,000 tested, 1.4% active; activation, % at 6.8 µM; HEK293 hcDAF-12 lit1-tk-luc reporter, luminescence; 0% DMSO, 100% Δ7-dafachronic acid;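 active = activation above the mean of all tested compounds plus 3 SD, cut at about 5.5% in these data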;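 note: 100% = response to 3 µM Δ7-dafachronic acid high control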
DAX1 inh confirm – confirmation of human DAX1 (NR0B1) inhibitors; shares compounds with DAX1 inh-1; HEK293T StAR-promoter luciferase reporter, SF-1/DAX-1 repression; inhibition, % at 6.8 µM; 2,400 tested, 87% active;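 active = inhibition above the average of every tested compound plus 3 SD, cut at about 3.8% in these data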;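 note: 0% = DAX-1 cells with DMSO and 100% = no DAX-1 control cells with DMSO; active compounds raise luminescence by relieving repression of the StAR reporter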
Target sequence (P51843 whole entry, looked up): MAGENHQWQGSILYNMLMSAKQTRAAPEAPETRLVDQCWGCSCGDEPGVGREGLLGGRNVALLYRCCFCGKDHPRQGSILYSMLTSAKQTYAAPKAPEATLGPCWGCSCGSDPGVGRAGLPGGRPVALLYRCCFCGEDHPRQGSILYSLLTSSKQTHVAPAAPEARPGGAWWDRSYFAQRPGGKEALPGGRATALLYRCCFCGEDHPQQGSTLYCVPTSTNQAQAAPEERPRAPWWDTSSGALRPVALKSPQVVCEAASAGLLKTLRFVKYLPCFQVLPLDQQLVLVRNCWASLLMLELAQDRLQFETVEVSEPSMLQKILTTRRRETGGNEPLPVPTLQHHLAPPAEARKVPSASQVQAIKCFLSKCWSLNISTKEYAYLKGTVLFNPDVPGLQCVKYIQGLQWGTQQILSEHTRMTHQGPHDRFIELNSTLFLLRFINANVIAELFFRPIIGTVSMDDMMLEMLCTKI
SF1 mutant ctr – nonselective inhibitor or artifact in SF-1 mutant DAX1 counter-screen; AID 652136; 2,400 tested, 78% active; HEK293 StAR-luciferase, SF-1 AF2 mutant, luminescence; shares compounds with DAX1 inh-1; inhibition, % at 6.8 µM;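 active = inhibition above the mean of all tested compounds plus 3 SD, cut at about 3% in these data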;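 note: 0% = DAX-1 transfected cells with DMSO and 100% = cells without DAX-1 with DMSO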
SMARCA2 act conf – confirmation of SMARCA2 (BRM) function activators. MG213 cells, MMTV-luciferase with dexamethasone, luminescence, overnight; MG213 cells expressing E1A, Rb sequestered; DMSO wells 0%, reference activator 100%. activation, % at 9.1 µM. 3,500 tested, 30% active. shares compounds with SMARCA2 activ;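 active = activation above its plate's cutoff, the mean activation of tested wells plus 3 SD, cut at about 7.9% in these data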
GAL4-VP16 Luc – counter-screen for SMARCA2 activators: GAL4-VP16 luciferase reporter activation; shares compounds with SMARCA2 activ; HEK293 GAL4-VP16 pG5luc reporter, luciferase luminescence; scaled: DMSO wells 0%, SAHA wells 100%; activation, % at 9.1 µM; 3,500 tested, 41% active; AID 686939;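 active = activation above the solvent-only control well mean plus 3 SD, averaged across control plates, cut at about 5.2% in these data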
LXRb hcDAF ctr – counter-screen for hcDAF-12 agonists: agonists of human LXR-beta; shares compounds with hcDAF-12 act; HEK293 Gal4-LXR tk-luc reporter, luminescence, 24 h; normalized: DMSO 0%, positive control 100%; activation, % at 6.8 µM; 3,400 tested, under 10 active; AID 743027;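 active = mean percent activation of the reporter above a cutoff set as the average over tested compounds plus their standard deviation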
hcDAF12 ag – confirmation of H. contortus DAF-12 agonists; shares compounds with hcDAF-12 act; activation, % at 6.8 µM; HEK293 hcDAF-12 lit1-tk-luc reporter, luminescence; % of Δ7-dafachronic acid response; 3,400 tested, 61% active; AID 743032;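 active = mean activation across triplicate tests above the threshold derived from the earlier primary screen, cut at about 5.5% in these data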;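 note: 0% = DMSO only wells and 100% = 3 µM Δ7-dafachronic acid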
hgDAF12 ag – hgDAF-12 agonism, confirmation assay | AID 743050 | activation, % at 6.8 µM | shares compounds with hgDAF-12 ag | 3,300 tested, 80% active | HEK293 GAL4-hgDAF12 luciferase reporter, agonist mode; percent of butyrate response;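 active = mean activation over triplicate wells above the hit cutoff derived from the earlier primary screen, cut at about 11% in these data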;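 note: 0% = DMSO low control and 100% = 2 mM sodium butyrate high control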
LXR ag 2 – activates human LXR-beta, counter-screen for DAF-12 agonists; shares compounds with hgDAF-12 ag; HEK293 Gal4-LXR luciferase reporter, 24 h; activation, % at 6.8 µM; 3,300 tested, under 10 active; AID 743051;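 active = mean activation of the triplicate above a set limit carried over from the primary screen, none filed active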
Numbers without * were called inactive; . = no result shown.

SMILES | hgDAF-12 ag | DAX1 inh-1 | ssDAF12 agonist | SMARCA2 activ | DAX1 inh-2 | hcDAF-12 act | SMARCA2 act conf | GAL4-VP16 Luc | others
O=C(Nc1ccon1)c1sc2cc(F)ccc2c1Cl | 5.1 | 1.0 | -0.2 | 5.3 | 3.5 | 3.8 | . | .
Cc1ccc2nc(N3C(=O)C(O)=C(C(=O)c4ccco4)C3c3cccs3)sc2c1 (stereo unspecified) | 13.3* | 5.3* | 0.8 | 11.6* | 1.1 | 9.1* | 2.0 | 10.3* | DAX1 inh confirm=5.9*;SF1 mutant ctr=1.1;LXRb hcDAF ctr=0.1;hcDAF12 ag=2.7
O=c1c2ccccc2nc2n1CCc1c-2[nH]c2ccccc12 | 25.2* | 7.8* | 3.6* | 16.4* | 4.9* | 13.0* | 8.4* | 9.3* | DAX1 inh confirm=19.0*;SF1 mutant ctr=11.7*;LXRb hcDAF ctr=2.0;hcDAF12 ag=13.9*;hgDAF12 ag=23.6*;LXR ag 2=1.2
COCCCNc1nc2ccccc2nc1NS(=O)(=O)c1ccc(Cl)cc1 | 0.5 | -0.2 | -1.5 | -0.5 | -1.2 | -1.1 | . | .
Cc1ccc(NC(=S)c2nc3ccccc3[nH]2)c(C)c1 | 23.9* | 5.1* | 1.6* | 4.2 | 0.7 | 6.8* | . | . | DAX1 inh confirm=16.6*;SF1 mutant ctr=8.1*;LXRb hcDAF ctr=1.5;hcDAF12 ag=12.5*;hgDAF12 ag=18.8*;LXR ag 2=0.7
Cc1ccc(-c2nnc(N)s2)cc1 | 7.2 | 1.0 | 0.5 | 0.1 | 2.2 | -1.2 | . | .
CCOC(=O)N1CCN(S(=O)(=O)c2ccc(C(=O)Nc3sc4c(c3C(=O)OC)CCN(C)C4)cc2)CC1 | -0.2 | -0.6 | -1.1 | 4.5 | 0.4 | -0.7 | . | .
COc1ccccc1OCC(=O)Nc1ncc(C)s1 | 17.4* | 10.4* | 0.3 | 1.3 | 1.3 | 4.7 | . | . | DAX1 inh confirm=8.5*;SF1 mutant ctr=6.7*;hgDAF12 ag=14.9*;LXR ag 2=0.9
O=C(c1cccs1)N1CCc2ccccc2C1 | 3.1 | 0.6 | -0.7 | 1.4 | 0.2 | 0.6 | . | .
O=C(COc1c(Cl)cccc1Cl)Nc1ccccc1N1CCCC1 | 0.3 | 0.4 | -0.7 | 0.0 | 0.7 | -1.6 | . | .
N#C/C(=N/Nc1ccc([N+](=O)[O-])cc1)C(=N)N1CCCCC1 | 19.8* | 5.5* | 1.6* | 4.4 | 8.1* | 6.4* | . | . | DAX1 inh confirm=8.2*;SF1 mutant ctr=3.2*;hgDAF12 ag=21.2*;LXR ag 2=0.7
O=C(NC1CCCCC1)c1ccc(-c2ccccc2F)o1 | 19.6* | 8.7* | 2.0* | 5.6 | 1.5 | 10.0* | . | . | DAX1 inh confirm=18.5*;SF1 mutant ctr=6.2*;LXRb hcDAF ctr=0.9;hcDAF12 ag=6.1*;hgDAF12 ag=19.2*;LXR ag 2=1.1
CCc1nnc(NC(=O)CSc2nc(C)cc(C)c2C#N)s1 | 10.9* | 6.7* | -0.6 | 5.0 | -0.8 | 7.7* | . | . | DAX1 inh confirm=14.6*;SF1 mutant ctr=8.4*;LXRb hcDAF ctr=1.2;hcDAF12 ag=9.5*
O=C(/C=C/c1ccco1)Nc1nc(-c2ccccc2)cs1 | 5.2 | 1.3 | -1.7 | 2.4 | 2.6 | -0.6 | . | .
CCOC(=O)c1c(SCC(=O)Nc2nccs2)nc(C)c(C)c1C | 5.3 | 6.6* | 0.0 | 4.2 | 0.5 | 11.2* | . | . | DAX1 inh confirm=4.1*;SF1 mutant ctr=2.2;LXRb hcDAF ctr=0.4;hcDAF12 ag=2.2
COc1ccc(C(=O)N=c2sc3c(C)ccc(OC)c3n2C)cc1 | 12.9* | 4.8* | 0.4 | 9.2* | 3.8 | 5.0 | 7.2 | 9.8* | DAX1 inh confirm=3.2;SF1 mutant ctr=-3.7
CC(=O)c1cccc(N/C=C\C(=O)c2ccc(C)cc2)c1 | 19.6* | 6.0* | 0.7 | 10.5* | 0.4 | 9.6* | 9.6* | 9.8* | DAX1 inh confirm=18.6*;SF1 mutant ctr=8.5*;LXRb hcDAF ctr=1.9;hcDAF12 ag=9.7*;hgDAF12 ag=25.1*;LXR ag 2=1.1
COc1ccc(-n2nnc3c(=O)n(CC(=O)N4CCCCC4)cnc32)cc1 | -0.1 | 0.1 | -0.3 | -0.8 | 0.0 | -0.7 | . | .
O=C(NN=C1CCCCCC1)c1cccs1 | 25.4* | 13.1* | 0.8 | 3.2 | 2.6 | 8.0* | . | . | DAX1 inh confirm=1.4;SF1 mutant ctr=0.6;LXRb hcDAF ctr=0.1;hcDAF12 ag=2.1;hgDAF12 ag=6.3;LXR ag 2=0.2
Cc1cc(C)n2c(Nc3ccc4c(c3)OCCO4)c(-c3ccc(C)o3)nc2n1 | 13.4* | 5.7* | 0.0 | 3.5 | 0.4 | 6.9* | . | . | DAX1 inh confirm=-1.4;SF1 mutant ctr=-1.1;LXRb hcDAF ctr=-0.2;hcDAF12 ag=0.8;hgDAF12 ag=9.1;LXR ag 2=0.6
O=S(=O)(c1ccc(Cl)cc1)N1CCN(c2ccccn2)CC1 | -0.8 | -0.1 | -0.8 | 4.8 | 3.5 | 2.6 | . | .
CN(C)/C=C/C(=O)c1ccc(Cl)cc1 | 1.3 | 0.8 | -1.6 | -0.8 | -1.0 | -1.4 | . | .
O=C(/C=C/Nc1ccc([N+](=O)[O-])cc1)c1ccc(Br)cc1 | -1.1 | 0.6 | -0.4 | -3.1 | 1.4 | -0.9 | . | .
CCOC(=O)C(CN1CCCC1)c1ccccc1 (stereo unspecified) | 0.0 | 0.0 | -1.1 | 0.6 | 0.8 | -1.2 | . | .
CCNC(=S)NNC(=O)c1cc(-c2ccc(OC)cc2)nc2ccccc12 | 18.3* | 5.5* | 0.6 | 2.5 | -3.1 | 4.8 | . | . | DAX1 inh confirm=15.1*;SF1 mutant ctr=8.8*;hgDAF12 ag=17.7*;LXR ag 2=1.1
SMILES | hgDAF-12 ag | DAX1 inh-1 | ssDAF12 agonist | SMARCA2 activ | DAX1 inh-2 | hcDAF-12 act | SMARCA2 act conf | GAL4-VP16 Luc | others
COc1ccc(C(=O)N=c2sc3ccccc3n2C)cc1 | 16.3* | 5.8* | 2.8* | 1.7 | 4.7* | 13.0* | . | . | DAX1 inh confirm=10.5*;SF1 mutant ctr=7.0*;LXRb hcDAF ctr=1.5;hcDAF12 ag=19.0*
O=C(NN1CCOCC1)c1ccc(Cl)c([N+](=O)[O-])c1 | -1.6 | 0.2 | -1.3 | 10.3* | -0.7 | -1.9 | 0.2 | 0.8
N#C/C(=N\Nc1ccc(Cl)cc1)C(=N)N1CCCCCC1 | 17.9* | 7.6* | 0.1 | 3.3 | 10.4* | 4.5 | . | . | DAX1 inh confirm=21.5*;SF1 mutant ctr=8.8*;hgDAF12 ag=24.4*;LXR ag 2=1.2
Cc1cc(C(=O)N(C2CCCCC2)C2CCCCC2)no1 | -1.6 | -0.6 | -1.5 | -1.7 | 0.2 | -1.2 | . | .
Cc1ccc2nc(NC(=O)CSCC(=O)Nc3cc(C)on3)sc2c1 | 4.4 | 1.8 | -0.8 | 4.9 | -0.3 | 0.9 | . | .
O=C(CSc1ccccn1)N1CCc2ccccc21 | 15.8* | 6.9* | 0.0 | 5.6 | 0.9 | 1.7 | . | . | DAX1 inh confirm=12.3*;SF1 mutant ctr=5.7*;hgDAF12 ag=13.6*;LXR ag 2=0.5
COc1ccccc1-c1nnc2n1N=C(c1ccc3c(c1)OCO3)CS2 | -2.9 | 4.7* | -1.2 | 2.6 | . | -4.5 | . | . | DAX1 inh confirm=10.9*;SF1 mutant ctr=-5.5
